Results on 18 molecules are retold here after PubChem BioAssay AID1053206 (Broad Institute, 2014).

The source made the active and inactive calls.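 How the source made its calls: active means compounds lowering delta-delta-Ct, meaning more Pax4 mRNA, with half-max potency at most twice the top tested dose; inconclusive means flat fit dropping 30 to 70 percent, or unreliable fit; inactive means the rest.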

The assay is described as follows: Pax4 mRNA induction in alpha cells – mouse alpha TC1 cells, RT-qPCR, cherry-picks, dose response (AID 1053206). As to conditions: 6 days, active compounds read low; at 19.5 µM unless noted. For orientation: Quantitative PCR measures a nucleic acid by following its amplification.
On to `C/C=C/c1ccc(C2[C@@H]3CN(C(=O)Nc4ccc(C(F)(F)F)cc4)C[C@H]2N3)cc1` (stereo partly drawn), for which the max activity (delta-delta-Ct) is -0.019% (inactive).

Regarding `C(=C\c1ccc(C2[C@@H]3CN(Cc4ccc5c(c4)OCO5)C[C@H]2N3)cc1)/c1ccccc1` (stereo partly drawn), the max activity (delta-delta-Ct) is -0.457% (inactive).

With `CO[C@@H](CN(C)Cc1cc(F)ccc1F)[C@@H](C)CN(C(=O)Nc1ccc(C(F)(F)F)cc1)[C@H](C)CO`, the max activity (delta-delta-Ct) is -0.501% [at 10 µM] (inactive).

In the case of `Cc1ccccc1S(=O)(=O)N1C[C@@H]2N[C@H](C1)C2c1ccc(-c2cccc(C#N)c2)cc1` (stereo partly drawn), the max activity (delta-delta-Ct) is -0.001% [at 2.6 µM] (inactive).

Regarding `Fc1cccc(CN2C[C@@H]3N[C@H](C2)C3c2ccc(/C=C/c3ccccc3)cc2)c1` (stereo partly drawn), the max activity (delta-delta-Ct) is -3.37% [at 21 µM] (inactive).

In the case of `C[C@@H]1CN([C@@H](C)CO)C(=O)Cc2cc(NC(=O)C3CCCCC3)ccc2O[C@@H]1CN(C)Cc1ccc(Cl)c(Cl)c1`, the max activity (delta-delta-Ct) was -0.143% [at 1.2 µM] (inactive).

`CN(C)C(=O)c1cccc(-c2ccc(C3[C@@H]4CN(Cc5ccccc5F)C[C@H]3N4)cc2)c1` (stereo partly drawn): the max activity (delta-delta-Ct) is 0.001% [at 5 µM] (inactive).

Take `COc1ccc2c3c(n(C)c2c1)[C@@H](CO)N(CC1CC1)CC31CN(C(=O)c2ccc3c(c2)OCO3)C1`: the max activity (delta-delta-Ct) is -0.004% [at 0.038 µM] (inactive).

With `O=S(=O)(c1ccc(F)cc1)N1C[C@@H]2N[C@H](C1)C2c1ccc(/C=C/c2ccccc2)cc1` (stereo partly drawn), the max activity (delta-delta-Ct) was -0.01% [at 10 µM] (inactive).

`COc1ccc(S(=O)(=O)Nc2ccc3c(c2)CC(=O)N([C@H](C)CO)C[C@H](C)[C@H](CN(C)Cc2ccc(C(=O)Nc4ccccc4N)cc2)O3)cc1`: the max activity (delta-delta-Ct) was -0.17% (inactive).

With `COc1cc(CN2C[C@@H]3N[C@H](C2)C3c2ccc(-c3ccc(C#N)cc3)cc2)cc(OC)c1` (stereo partly drawn), the max activity (delta-delta-Ct) is -0.065% (inactive).

As for `Cc1cccc(-c2ccc(C3[C@@H]4CN(Cc5cccc(F)c5)C[C@H]3N4)cc2)c1` (stereo partly drawn), the max activity (delta-delta-Ct) was -2.82% (inactive).

For the molecule `C[C@H](CO)N1C[C@H](C)[C@@H](CN(C)Cc2ccccc2)Oc2c(NC(=O)Cc3cn(C)c4ccccc34)cccc2C1=O`, the max activity (delta-delta-Ct) was -0.003% [at 10 µM] (inactive).

As to `COc1cccc(-c2cccc(-c3nc(C(=O)Nc4ccc(-c5ccccc5)cc4)cc4c3[C@@H](CCO)N(S(=O)C(C)(C)C)C4)c2)c1` (stereo partly drawn), the max activity (delta-delta-Ct) was -0.152% (inactive).

Regarding `N#Cc1cccc(-c2ccc(C3[C@@H]4CN(C(=O)Nc5ccc(C(F)(F)F)cc5)C[C@H]3N4)cc2)c1` (stereo partly drawn), the max activity (delta-delta-Ct) was -0.156% (inactive).

As to `C/C=C/c1ccc([C@H]2[C@@H](CO)N3C(=O)CN(Cc4ccc(F)cc4)C[C@@H]23)cc1`, the max activity (delta-delta-Ct) was -0.008% [at 0.16 µM] (inactive).

Consider `C[C@H]1CNC(=O)[C@@H](Cc2ccc(C(F)(F)F)cc2)CCn2nncc2COC1`, for which the max activity (delta-delta-Ct) was 0.001% [at 0.16 µM] (inactive).

Take `CNC[C@@H]1Oc2cc(C#Cc3ccccc3OC)ccc2S(=O)(=O)N([C@H](C)CO)C[C@H]1C`: the max activity (delta-delta-Ct) was -0.002% [at 0.6 µM] (inactive).
